Rows were chosen to be rich in hits. Some 0.54% of all compounds tested hit in one or more screens of this group.
CXXC DNA block – MLL CXXC-DNA interaction inhibition; Q03164; MLL-CXXC / FITC-HOXA9 DNA fluorescence polarization; Potency, µM (doses to about 115 µM), inactives show top-dose activity change, negative = inhibition, usual class: inhibitors; 0.037% of 290,000 active; active = well fitted inhibition curve with a large enough effect in the polarisation, with a control signal flat, not every such curve was filed as active; inconclusive = small, poorly fitted or top-dose-only effect, or effect the other way, or a change in a side signal; inactive = no such curve, though single readings can be large or run the other way; the % refers to the polarisation; also: potency is read from the fitted curve at half-maximal effect
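Purified MLL-CXXC (added from a 7 uM solution) was preincubated 5 min at ambient with pinned compounds in 50 mM Tris-HCl pH 7.5, 50 mM NaCl, 1 mM DTT, 0.05% BSA. Fluorescein-labeled HOX-A9 DNA (50 nM solution) followed, 30 min, then polarization read.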
Menin MLL FP TR – displaces Texas Red mutant MLL peptide from human menin; O00255; Menin + Texas Red MLL mutant peptide, fluorescence polarization; Potency, µM (highest dose often 61.6 µM), for inactives: top-dose FP activity change, negative = inhibition, usual class: inhibitors; 0.23% of 270,000 active; active = well fitted inhibition curve with a large enough effect in the polarisation, with a control signal flat, not every such curve was filed as active; inconclusive = small, poorly fitted or top-dose-only effect, or effect the other way, or a change in a side signal; inactive = no such curve, though single readings can be large or run the other way; the % refers to the polarisation; also: potency is read from the fitted curve at half-maximal effect; % of control where 0% means no effect
Target sequence (O00255 whole entry, looked up): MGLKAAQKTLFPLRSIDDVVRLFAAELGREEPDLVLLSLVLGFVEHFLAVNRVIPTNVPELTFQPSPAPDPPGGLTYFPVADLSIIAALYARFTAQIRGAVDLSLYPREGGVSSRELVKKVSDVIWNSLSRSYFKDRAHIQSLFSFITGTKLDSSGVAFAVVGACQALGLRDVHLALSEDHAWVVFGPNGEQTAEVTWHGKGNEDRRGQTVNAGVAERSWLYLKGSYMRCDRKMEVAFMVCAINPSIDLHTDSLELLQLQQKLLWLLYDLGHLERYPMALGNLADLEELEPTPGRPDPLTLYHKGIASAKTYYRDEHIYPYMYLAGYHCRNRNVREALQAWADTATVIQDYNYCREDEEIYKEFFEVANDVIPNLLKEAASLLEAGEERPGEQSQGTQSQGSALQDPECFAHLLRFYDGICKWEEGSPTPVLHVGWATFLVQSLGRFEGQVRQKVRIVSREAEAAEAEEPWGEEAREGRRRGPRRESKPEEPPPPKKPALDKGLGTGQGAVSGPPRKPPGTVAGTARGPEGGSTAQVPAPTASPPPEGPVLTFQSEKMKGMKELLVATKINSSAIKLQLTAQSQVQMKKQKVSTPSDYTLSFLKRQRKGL
LDHA block – LDHA (human) enzyme inhibition; purified LDHA, NADH/diaphorase-resazurin fluorescence; hits give low values; activity change, % (values are at about 110 or 230 µM); 0.15% of 480,000 active; AID 1347041; in the data active = activity change below about -30%; inconclusive = mostly about -25% to -30%;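 also: plate controls were DMSO wells for no effect and wells without enzyme for full effect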
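Resorufin fluorescence (ex540/em590), read at 0 and 20 min after diaphorase/resazurin addition, reports the NADH left after a 5 min room-temperature reaction of 2 nM human LDH5 with 0.06 mM NADH and 0.2 mM pyruvate.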
Menin MLL FP FL – inhibitors of human menin-MLL interaction, wild-type MLL peptide; FP activity change, % at 61.4 µM; 290,000 tested, under 10 active; Fluorescence polarization, fluorescein-MLL peptide displacement from menin; AID 1766; active = well fitted curve in the direction sought with a large enough effect in the polarisation, not every such curve was filed as active; inconclusive = small, poorly fitted or top-dose-only effect, or effect the other way, or a change in a side signal; inactive = no such curve, though single readings can be large or run the other way; the % refers to the polarisation; also: % of control where 0% means no effect
Akt phos inh – Akt phosphorylation inhibition; Neuro2A IGF-stimulated pAkt S473 HTRF, 20 min; hits give low values; activity change, % for hits at 50 µM; 0.32% of 360,000 active; AID 651550; in the data active = activity change below about -80%; inconclusive = mostly about -51% to -80%; also: % is scaled to controls: 0 for no effect and ±100 for the full control effect
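Single-point screen (50 µM final compound) in Neuro2A cells stimulated 20 min with 6 nM IGF at 37 deg C. After lysis, Ser473-phosphorylated Akt read by HTRF (ex 330 nm, em 615/665 nm) as the 665/615 ratio.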
mIDH1 inhibitor – inhibitors of human mutant IDH1 R132H; O75874; IDH1-R132H enzyme, NADPH consumption, diaphorase/resazurin fluorescence; Potency, µM (series often up to 76.6 µM), for inactives: at the top dose activity change, negative = inhibition, most hits filed as inhibitors; 0.093% of 390,000 active; AID 602179; active = well fitted inhibition curve with a large enough effect; inconclusive = small, poorly fitted or top-dose-only effect; inactive = no such curve, though single readings can be large or run the other way; also: potency is read from the fitted curve at half-maximal effect; % is scaled to controls: 0 for no effect and ±100 for the full control effect; nearly all actives have a fitted effect of over 65% in size
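IDH1-R132H (0.5 ug/mL dispensed) in pH 7.5 Tris buffer was preincubated 30 min with compound, then given a substrate mix of 0.016 mM NADPH and 2 mM alpha-KG for 80 min at room temperature; remaining NADPH was read by diaphorase/resazurin fluorescence.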
* marks the source's active call; other numbers are inactive results; ! = a repeat was not active.

Results for COc1ccc(C2C3=C(CC(C)(C)CC3=O)Nc3c2c(=O)[nH]c(=O)n3Cc2ccccc2)cc1 (configuration not stated) ?
CXXC DNA block: 6%; Menin MLL FP TR: 4%; LDHA block: 2; Menin MLL FP FL: inconclusive; Akt phos inh: -102%*; mIDH1 inhibitor: 3%

What do the screens show for `CC(=O)c1ccc(N(C(=O)c2ccco2)C(C(=O)NC2CCCC2)c2cccs2)cc1` (configuration not stated)?
CXXC DNA block: -14%; LDHA block: -3; Akt phos inh: inactive; mIDH1 inhibitor: 7%

What do the screens show for `CN(CC(=O)Nc1ccc(F)c(F)c1)S(=O)(=O)Cc1ccc(C#N)cc1`?
LDHA block: 4

How did CCCN1C(=O)c2ccccc2NC1c1ccc(OC)c(COc2ccc([N+](=O)[O-])c(C)c2)c1 (configuration not stated) do in these assays?
LDHA block: -59*

Results for CCOc1ccc(S(=O)(=O)N(CC(=O)Nc2cccc(C)c2)c2ccccc2)cc1 ?
LDHA block: -34*

What do the screens show for `O=C(c1cccs1)N1CCC(C(=O)N2CCN(Cc3ccc4c(c3)OCO4)CC2)CC1`?
CXXC DNA block: 2%; Menin MLL FP TR: -16%; LDHA block: 1; Menin MLL FP FL: 1; Akt phos inh: inactive; mIDH1 inhibitor: 1%

What do the screens show for `COc1cc(OC)c(Nc2c3c(nc4nc(-c5cccs5)nn24)CCCC3)cc1Cl`?
LDHA block: 6; mIDH1 inhibitor: 32µM*

What do the screens show for `Nc1ccc(N2CCCCC2)c2nonc12`?
CXXC DNA block: -8%; Menin MLL FP TR: inconclusive; LDHA block: 17; Menin MLL FP FL: -2; Akt phos inh: inactive; mIDH1 inhibitor: 23%

Results for CN1CCN(C(C#N)c2ccc(O)cc2)CC1 (configuration not stated) ?
LDHA block: 0

Results for COc1ccc2cc(C(=O)NCc3ccco3)c(=Nc3ccc(C(=O)O)cc3)oc2c1 ?
CXXC DNA block: -5%; Menin MLL FP TR: 0%; LDHA block: 3; Menin MLL FP FL: 4; Akt phos inh: -112%*; mIDH1 inhibitor: 0%

Results for C#CCOC(=O)Nc1cccn(Cc2c(Cl)cccc2Cl)c1=O ?
CXXC DNA block: 4%; Menin MLL FP TR: -12%; LDHA block: -1; Menin MLL FP FL: 0; Akt phos inh: -120%*; mIDH1 inhibitor: 0%

Results for CCOC(=O)C1C(=O)NC(SCC(=O)OC)=C(C#N)C1c1ccccc1OCC (configuration not stated) ?
CXXC DNA block: -4%; Menin MLL FP TR: 8%; LDHA block: -4; Menin MLL FP FL: -1; mIDH1 inhibitor: -3%

What do the screens show for `O=C(NCc1ccc(Cl)cc1)c1cc(-c2cccs2)on1`?
CXXC DNA block: 6%; Menin MLL FP TR: 28µM*; LDHA block: -7; Menin MLL FP FL: 5; Akt phos inh: inactive; mIDH1 inhibitor: -1%

Results for CCOC(=O)CSc1nnc2c3c(c(C#N)c(Nc4ccc(C)cc4)n12)CC(C)(C)OC3 ?
LDHA block: -18

Results for CC(N)C1CC2CCC1C2 (configuration not stated) ?
LDHA block: 9

Results for CC(C)(C)n1nnnc1SCC(=O)N(Cc1cccs1)c1ccc2c(c1)OCCO2 ?
LDHA block: 8

What do the screens show for `CC1CCCC(NC(=O)c2ccc(C#N)cc2)C1C` (configuration not stated)?
LDHA block: -1

How did Cc1noc(NS(=O)(=O)c2ccc(NC(=O)Nc3ccc(Cl)c(Cl)c3)cc2)c1C do in these assays?
CXXC DNA block: 1%; Menin MLL FP TR: inconclusive; LDHA block: inconclusive; Menin MLL FP FL: 2; Akt phos inh: -107%*; mIDH1 inhibitor: -2%

Results for COc1ccc(C(=O)/C(C#N)=C\c2ccccc2I)cc1 ?
LDHA block: -1

What do the screens show for `CC(=O)Nc1ccc(N(C(=O)Cc2c[nH]c3ccccc23)C(C(=O)NC2CCCCC2)c2ccco2)cc1` (configuration not stated)?
CXXC DNA block: 6%; Menin MLL FP TR: 6%; LDHA block: -4; Menin MLL FP FL: 5; Akt phos inh: inactive; mIDH1 inhibitor: -1%

How did COc1cc(NCCCC(C)N)c2ncccc2c1 (configuration not stated) do in these assays?
CXXC DNA block: 3%; Menin MLL FP TR: inconclusive; LDHA block: 24; Menin MLL FP FL: inconclusive; Akt phos inh: inactive; mIDH1 inhibitor: 26%

Results for CCOCC(=O)Nc1ccc(C)c(Cl)c1 ?
CXXC DNA block: 0%; Menin MLL FP TR: -3%; LDHA block: 2; Menin MLL FP FL: 0; Akt phos inh: -129%*; mIDH1 inhibitor: 0%

How did Cc1ccc(NC(=O)CN2C(=O)N/C(=C\c3cccn3-c3ccc(C(=O)NC#N)cc3)C2=O)cc1 do in these assays?
LDHA block: -37*

How did COc1ccc(C(=O)Nc2oc3ccc(Cl)cc3c(=O)c2-c2cccc(OC)c2)cc1 do in these assays?
LDHA block: 2

What do the screens show for `CC(C)CC(=O)Nc1cccc(-c2nc3cc(Cl)ccc3o2)c1`?
LDHA block: -3

How did c1csc(CNCCCN2CCOCC2)c1 do in these assays?
CXXC DNA block: 0%; Menin MLL FP TR: -2%; LDHA block: -1; Menin MLL FP FL: 5; Akt phos inh: inactive; mIDH1 inhibitor: 3%

What do the screens show for `CCCCCCCCOc1ccc(C(=O)Oc2ccc(C#N)cc2)cc1`?
LDHA block: -2

How did CCCn1c(=O)[nH]c(=O)c2c(C(=O)O)cc(C(C)C)nc21 do in these assays?
LDHA block: 1

How did COc1ccc(C2=NNC(c3cc(Cl)cc4c3OCOC4)C2)c(O)c1 (configuration not stated) do in these assays?
CXXC DNA block: 29%; Menin MLL FP TR: -18%; Menin MLL FP FL: 2

How did COc1cc(Cl)c(C)cc1NC(=O)CSc1ncc(S(=O)(=O)c2ccc(C(C)(C)C)cc2)c(=O)[nH]1 do in these assays?
LDHA block: -39*; mIDH1 inhibitor: -29%

How did COCC(=O)n1nc(NCc2ccccc2Cl)nc1NCc1ccccc1Cl do in these assays?
LDHA block: -49*

How did CCOC(=O)N1CCN(S(=O)(=O)c2ccc(C)c(C)c2)CC1 do in these assays?
CXXC DNA block: 3%; Menin MLL FP TR: 5%; LDHA block: -3; Menin MLL FP FL: -6; Akt phos inh: -99%*; mIDH1 inhibitor: 2%

How did O=C1C2C3c4ccccc4C(c4ccccc43)C2C(=O)N1c1nc(-c2ccccc2)cs1 (configuration not stated) do in these assays?
CXXC DNA block: 24%; Menin MLL FP TR: 11µM*; LDHA block: -4; Menin MLL FP FL: 3; Akt phos inh: inactive; mIDH1 inhibitor: 0%

What do the screens show for `O=C(NC1=NCCS1)c1cc(-c2ccc(-c3ccccc3)cc2)nc2ccccc12`?
Menin MLL FP TR: 11µM*; LDHA block: -4; Menin MLL FP FL: 2; Akt phos inh: inactive; mIDH1 inhibitor: 0%
